These results are taken from publication PMC7862700, “An all-to-all approach to the identification of sequence-specific readers for epigenetic DNA modifications on cytosine”.

Experiment in all cases: DAPPL (digital affinity profiling via proximity ligation, sequencing); 10 mM Tris-HCl pH 7.5, 50 mM NaCl, 1 mM DTT, 4% glycerol, room temperature, 30 min; GST-TFs on glutathione beads, 16-mer random dsDNA library, 0.1% formaldehyde crosslink after washing; high values mean tight binding
Common to all, as to settings: protein: recombinant; tags: N-terminal GST; dsDNA, one strand shown

For one test, the target named is T1, FLI1 (Homo sapiens, UniProt Q01543 1-452).
T1 sequence: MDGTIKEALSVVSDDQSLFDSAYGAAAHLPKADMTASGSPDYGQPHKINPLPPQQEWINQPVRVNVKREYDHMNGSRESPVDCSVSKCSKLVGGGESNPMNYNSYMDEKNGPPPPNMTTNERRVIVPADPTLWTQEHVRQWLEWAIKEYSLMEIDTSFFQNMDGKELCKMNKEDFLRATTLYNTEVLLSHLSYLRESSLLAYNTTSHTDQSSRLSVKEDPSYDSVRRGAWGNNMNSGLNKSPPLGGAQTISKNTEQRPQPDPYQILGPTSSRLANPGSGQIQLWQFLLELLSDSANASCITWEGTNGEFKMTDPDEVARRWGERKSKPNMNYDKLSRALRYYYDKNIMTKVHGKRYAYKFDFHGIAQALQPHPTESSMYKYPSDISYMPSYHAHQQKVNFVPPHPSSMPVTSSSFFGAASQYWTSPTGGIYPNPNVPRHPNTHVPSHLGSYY
The method, boiled down: (§1)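 After expression in yeast as GST fusions, human transcription factors were bound to glutathione beads, DNA-barcoded and mixed with a tag-only sample. The pools were incubated with 200 nmole of a 16-mer random double-stranded DNA library in Tris/NaCl/DTT/glycerol buffer (30 min, room temperature), washed and crosslinked with 0.1% formaldehyde. Proximity ligation with BsaI/T4 ligase ran for 1 h at 37 °C, before PCR amplification and sequencing on an Illumina NextSeq500. Binding signal is a hexamer's read frequency for a factor divided by its frequency for the tag-only sample.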

For a further test, the target named is T2, ELK1 (Homo sapiens, UniProt P19419 1-428).
T2 sequence: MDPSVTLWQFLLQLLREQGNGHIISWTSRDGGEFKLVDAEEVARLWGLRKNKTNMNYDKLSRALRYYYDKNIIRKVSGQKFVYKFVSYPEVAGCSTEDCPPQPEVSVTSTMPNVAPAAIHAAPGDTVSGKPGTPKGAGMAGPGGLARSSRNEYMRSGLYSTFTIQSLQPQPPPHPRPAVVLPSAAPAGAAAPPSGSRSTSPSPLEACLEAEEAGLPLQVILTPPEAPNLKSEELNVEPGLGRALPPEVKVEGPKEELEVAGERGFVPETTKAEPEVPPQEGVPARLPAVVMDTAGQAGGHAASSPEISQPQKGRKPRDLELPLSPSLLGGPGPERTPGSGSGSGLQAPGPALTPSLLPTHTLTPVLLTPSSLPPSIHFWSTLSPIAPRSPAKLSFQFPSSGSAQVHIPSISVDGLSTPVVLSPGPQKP
The method, boiled down: as §1

The target in another test is T3, ERG (Homo sapiens, UniProt P11308 1-479).
T3 sequence: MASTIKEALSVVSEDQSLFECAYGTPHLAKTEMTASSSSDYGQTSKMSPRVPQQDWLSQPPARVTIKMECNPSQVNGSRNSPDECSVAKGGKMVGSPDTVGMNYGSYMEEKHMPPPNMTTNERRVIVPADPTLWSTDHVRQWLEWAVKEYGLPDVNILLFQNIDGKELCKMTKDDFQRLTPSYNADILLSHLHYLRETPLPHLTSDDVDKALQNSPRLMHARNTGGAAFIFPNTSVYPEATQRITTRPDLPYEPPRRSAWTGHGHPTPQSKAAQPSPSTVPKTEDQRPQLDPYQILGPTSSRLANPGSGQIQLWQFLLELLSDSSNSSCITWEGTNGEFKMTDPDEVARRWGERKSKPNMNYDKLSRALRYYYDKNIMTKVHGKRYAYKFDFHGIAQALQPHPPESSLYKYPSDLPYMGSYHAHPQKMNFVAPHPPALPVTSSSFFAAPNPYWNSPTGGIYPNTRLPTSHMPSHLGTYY
The procedure, abridged:
as §1

A further test deals with ELF1 (Homo sapiens, UniProt P32519 1-619). The procedure, abridged:
as §1

For a further test, the target named is SPIB (Homo sapiens, UniProt Q01892 1-262). The procedure, abridged:
as §1

The target of another test is T4, ELK3 (Homo sapiens, UniProt P41970 1-407).
T4 sequence: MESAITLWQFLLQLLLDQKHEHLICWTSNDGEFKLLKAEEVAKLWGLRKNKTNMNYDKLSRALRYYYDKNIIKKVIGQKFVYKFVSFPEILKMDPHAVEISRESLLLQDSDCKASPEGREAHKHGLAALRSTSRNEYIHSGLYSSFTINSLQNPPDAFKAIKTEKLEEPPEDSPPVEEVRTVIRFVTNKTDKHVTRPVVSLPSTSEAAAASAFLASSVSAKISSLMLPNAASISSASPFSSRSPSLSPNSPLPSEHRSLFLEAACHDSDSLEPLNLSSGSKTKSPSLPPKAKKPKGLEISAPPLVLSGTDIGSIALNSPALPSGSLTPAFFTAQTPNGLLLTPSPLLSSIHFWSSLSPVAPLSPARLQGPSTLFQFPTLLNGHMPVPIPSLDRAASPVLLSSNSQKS
The procedure, abridged: as §1

For another test, the target named is T5, FEV (Homo sapiens, UniProt Q99581 1-238).
T5 sequence: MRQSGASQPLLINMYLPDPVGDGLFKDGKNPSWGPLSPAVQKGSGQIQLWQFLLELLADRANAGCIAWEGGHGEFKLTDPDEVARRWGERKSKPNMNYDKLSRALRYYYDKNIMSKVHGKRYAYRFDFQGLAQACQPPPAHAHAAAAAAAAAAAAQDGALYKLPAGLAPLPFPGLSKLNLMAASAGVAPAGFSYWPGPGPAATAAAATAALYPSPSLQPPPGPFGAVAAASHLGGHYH
The procedure, abridged:
as §1

The next test concerns the target ETV5 (Homo sapiens, UniProt P41161 1-510). The method, boiled down:
as §1

The next test has as its target T6, SPIC (Homo sapiens, UniProt Q8N5J4 1-248).
T6 sequence: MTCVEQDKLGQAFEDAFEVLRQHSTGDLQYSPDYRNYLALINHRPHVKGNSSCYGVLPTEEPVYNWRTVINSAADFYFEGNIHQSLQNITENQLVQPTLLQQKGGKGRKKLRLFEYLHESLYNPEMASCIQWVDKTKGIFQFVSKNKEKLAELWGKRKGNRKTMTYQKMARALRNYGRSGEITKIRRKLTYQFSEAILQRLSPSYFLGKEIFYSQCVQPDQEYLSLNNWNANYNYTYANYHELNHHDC
The method, boiled down: as §1

The target of a further test is ELF4 (Homo sapiens, UniProt Q99607 1-663). The method, boiled down: as §1
Another test has as its target ETV1 (Homo sapiens, UniProt P50549 1-477). The procedure, abridged:
as §1

A further test concerns the target T7, ETV3L (Homo sapiens, UniProt Q6ZN32 1-361).
T7 sequence: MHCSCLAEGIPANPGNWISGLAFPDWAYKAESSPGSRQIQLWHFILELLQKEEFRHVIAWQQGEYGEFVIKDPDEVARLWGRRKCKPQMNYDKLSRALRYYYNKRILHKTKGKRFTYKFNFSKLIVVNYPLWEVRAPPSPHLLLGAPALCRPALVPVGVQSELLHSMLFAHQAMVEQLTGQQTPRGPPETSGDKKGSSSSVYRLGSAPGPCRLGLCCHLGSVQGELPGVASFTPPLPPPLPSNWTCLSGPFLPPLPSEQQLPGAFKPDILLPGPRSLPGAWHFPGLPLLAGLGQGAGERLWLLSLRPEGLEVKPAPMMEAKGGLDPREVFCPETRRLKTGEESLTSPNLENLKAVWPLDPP
The method, boiled down: as §1

Another test concerns the target T8, ETV3 (Homo sapiens, UniProt P41162-2 1-143).
T8 sequence: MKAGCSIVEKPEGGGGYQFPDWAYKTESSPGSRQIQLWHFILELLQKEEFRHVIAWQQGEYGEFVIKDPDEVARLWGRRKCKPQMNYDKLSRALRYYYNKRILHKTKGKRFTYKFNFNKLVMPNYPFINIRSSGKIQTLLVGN
The method, boiled down: as §1

A further test concerns the target ETV6 (Homo sapiens, UniProt P41212 1-452). The method, boiled down:
as §1

The next test addresses T9, GABPA (Homo sapiens, UniProt Q06546 1-454).
T9 sequence: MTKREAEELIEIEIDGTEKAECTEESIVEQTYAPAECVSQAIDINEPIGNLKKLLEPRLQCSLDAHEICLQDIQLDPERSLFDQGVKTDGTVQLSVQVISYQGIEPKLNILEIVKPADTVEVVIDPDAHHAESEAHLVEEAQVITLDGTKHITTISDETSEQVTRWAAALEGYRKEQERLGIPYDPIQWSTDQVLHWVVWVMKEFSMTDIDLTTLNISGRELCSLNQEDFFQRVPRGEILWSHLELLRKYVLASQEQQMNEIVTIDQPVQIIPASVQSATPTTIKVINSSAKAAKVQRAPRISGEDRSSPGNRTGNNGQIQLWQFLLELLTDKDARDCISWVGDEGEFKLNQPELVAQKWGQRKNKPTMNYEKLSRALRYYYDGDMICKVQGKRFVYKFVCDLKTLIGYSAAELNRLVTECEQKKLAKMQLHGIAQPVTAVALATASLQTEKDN
The method, boiled down:
as §1

For the next test, the target named is T10, EHF (Homo sapiens, UniProt Q9NZC4 1-300).
T10 sequence: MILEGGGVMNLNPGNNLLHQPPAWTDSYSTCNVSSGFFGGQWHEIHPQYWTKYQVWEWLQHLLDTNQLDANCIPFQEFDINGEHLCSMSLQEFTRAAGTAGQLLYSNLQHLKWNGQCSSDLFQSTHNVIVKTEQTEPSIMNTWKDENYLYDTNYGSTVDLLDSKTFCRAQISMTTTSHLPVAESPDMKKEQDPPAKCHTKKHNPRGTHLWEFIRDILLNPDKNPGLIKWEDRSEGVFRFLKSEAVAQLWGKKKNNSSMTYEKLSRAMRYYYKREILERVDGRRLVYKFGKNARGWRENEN
The procedure, abridged: as §1

The target in another test is SPI1 (Homo sapiens, UniProt P17947 1-270). The procedure, abridged: as §1
The target of a further test is T11, ERF (Homo sapiens, UniProt P50548 1-548).
T11 sequence: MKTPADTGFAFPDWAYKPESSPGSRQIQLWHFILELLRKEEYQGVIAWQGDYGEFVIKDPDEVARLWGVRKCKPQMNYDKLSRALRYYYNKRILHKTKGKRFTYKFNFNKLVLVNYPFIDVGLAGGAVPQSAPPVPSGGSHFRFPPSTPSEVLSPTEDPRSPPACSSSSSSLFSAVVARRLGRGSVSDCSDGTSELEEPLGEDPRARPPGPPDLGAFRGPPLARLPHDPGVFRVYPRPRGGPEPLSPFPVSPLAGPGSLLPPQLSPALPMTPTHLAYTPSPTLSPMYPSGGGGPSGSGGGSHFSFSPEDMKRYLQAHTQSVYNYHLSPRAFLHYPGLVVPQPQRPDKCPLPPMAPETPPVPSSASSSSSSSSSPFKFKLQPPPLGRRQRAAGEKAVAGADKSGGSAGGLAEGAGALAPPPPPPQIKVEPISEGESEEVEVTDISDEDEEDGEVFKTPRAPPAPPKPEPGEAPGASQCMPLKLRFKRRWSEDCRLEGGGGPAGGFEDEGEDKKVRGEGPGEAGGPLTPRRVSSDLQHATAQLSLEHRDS
The procedure, abridged:
as §1

Sequence of ETV5 (P41161 whole entry): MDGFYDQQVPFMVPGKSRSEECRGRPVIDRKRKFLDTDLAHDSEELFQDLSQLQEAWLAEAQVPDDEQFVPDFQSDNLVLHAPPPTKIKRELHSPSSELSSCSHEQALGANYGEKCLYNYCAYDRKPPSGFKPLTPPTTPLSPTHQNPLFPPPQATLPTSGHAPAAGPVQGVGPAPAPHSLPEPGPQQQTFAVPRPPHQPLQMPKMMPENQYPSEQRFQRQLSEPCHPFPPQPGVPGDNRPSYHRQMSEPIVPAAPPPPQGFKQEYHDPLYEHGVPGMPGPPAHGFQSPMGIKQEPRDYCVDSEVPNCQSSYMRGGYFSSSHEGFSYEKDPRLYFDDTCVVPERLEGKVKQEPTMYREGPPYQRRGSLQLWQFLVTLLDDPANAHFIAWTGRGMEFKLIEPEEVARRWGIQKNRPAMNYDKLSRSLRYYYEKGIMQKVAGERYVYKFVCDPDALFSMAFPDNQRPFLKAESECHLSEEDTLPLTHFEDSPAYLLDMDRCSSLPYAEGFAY
Sequence of ELF4 (Q99607 whole entry): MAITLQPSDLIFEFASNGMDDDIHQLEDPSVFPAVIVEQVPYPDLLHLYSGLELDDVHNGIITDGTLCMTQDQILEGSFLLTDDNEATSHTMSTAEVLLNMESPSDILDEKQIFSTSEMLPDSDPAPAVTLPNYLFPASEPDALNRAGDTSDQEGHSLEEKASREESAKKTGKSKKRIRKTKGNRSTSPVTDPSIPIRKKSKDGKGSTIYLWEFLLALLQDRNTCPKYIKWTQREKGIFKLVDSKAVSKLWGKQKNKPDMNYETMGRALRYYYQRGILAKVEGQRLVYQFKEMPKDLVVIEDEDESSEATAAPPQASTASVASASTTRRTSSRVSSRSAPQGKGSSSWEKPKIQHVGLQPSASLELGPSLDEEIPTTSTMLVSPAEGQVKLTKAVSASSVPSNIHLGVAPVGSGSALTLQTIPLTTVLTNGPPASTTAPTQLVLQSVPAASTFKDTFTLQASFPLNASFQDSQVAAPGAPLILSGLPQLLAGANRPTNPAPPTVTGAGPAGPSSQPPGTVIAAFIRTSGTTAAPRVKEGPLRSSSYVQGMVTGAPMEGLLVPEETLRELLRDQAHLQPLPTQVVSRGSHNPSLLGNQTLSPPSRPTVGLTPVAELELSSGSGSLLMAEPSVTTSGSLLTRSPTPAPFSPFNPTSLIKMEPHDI
Sequence of ETV1 (P50549 whole entry): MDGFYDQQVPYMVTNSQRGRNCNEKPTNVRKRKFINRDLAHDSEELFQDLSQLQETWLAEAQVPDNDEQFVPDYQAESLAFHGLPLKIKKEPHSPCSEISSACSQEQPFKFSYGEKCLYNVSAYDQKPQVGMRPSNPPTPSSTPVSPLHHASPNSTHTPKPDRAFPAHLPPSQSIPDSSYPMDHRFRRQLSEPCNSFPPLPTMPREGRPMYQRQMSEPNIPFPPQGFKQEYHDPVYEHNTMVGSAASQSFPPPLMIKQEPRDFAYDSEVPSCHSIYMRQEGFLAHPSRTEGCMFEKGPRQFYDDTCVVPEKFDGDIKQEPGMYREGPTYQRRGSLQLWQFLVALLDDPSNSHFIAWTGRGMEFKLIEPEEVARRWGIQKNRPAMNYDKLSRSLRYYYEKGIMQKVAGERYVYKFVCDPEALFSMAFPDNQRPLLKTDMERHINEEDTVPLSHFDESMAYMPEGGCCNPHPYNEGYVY
Sequence of SPIB (Q01892 whole entry): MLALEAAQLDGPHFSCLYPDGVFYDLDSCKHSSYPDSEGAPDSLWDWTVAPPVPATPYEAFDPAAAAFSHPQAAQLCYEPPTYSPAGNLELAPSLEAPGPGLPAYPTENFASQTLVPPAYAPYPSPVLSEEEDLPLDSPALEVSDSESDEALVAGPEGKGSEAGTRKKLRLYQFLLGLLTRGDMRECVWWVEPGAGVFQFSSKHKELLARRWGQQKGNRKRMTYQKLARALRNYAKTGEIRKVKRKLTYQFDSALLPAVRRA
Sequence of ELF1 (P32519 whole entry): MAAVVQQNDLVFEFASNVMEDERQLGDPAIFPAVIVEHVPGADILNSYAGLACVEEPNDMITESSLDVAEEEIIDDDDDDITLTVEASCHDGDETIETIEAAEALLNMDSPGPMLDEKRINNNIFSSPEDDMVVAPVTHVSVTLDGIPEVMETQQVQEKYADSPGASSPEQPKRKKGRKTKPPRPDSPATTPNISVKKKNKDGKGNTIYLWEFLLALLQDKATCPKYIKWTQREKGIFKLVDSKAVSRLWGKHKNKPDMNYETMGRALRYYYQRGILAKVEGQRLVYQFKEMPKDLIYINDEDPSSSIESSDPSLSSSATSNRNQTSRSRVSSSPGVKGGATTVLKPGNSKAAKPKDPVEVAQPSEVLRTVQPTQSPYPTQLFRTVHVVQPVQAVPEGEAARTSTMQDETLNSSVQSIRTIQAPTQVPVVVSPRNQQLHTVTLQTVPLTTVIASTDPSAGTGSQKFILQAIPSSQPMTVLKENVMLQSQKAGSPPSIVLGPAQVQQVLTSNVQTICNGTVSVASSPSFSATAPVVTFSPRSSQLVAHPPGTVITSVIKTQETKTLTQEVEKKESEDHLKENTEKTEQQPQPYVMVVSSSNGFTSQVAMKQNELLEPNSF
Sequence of ETV6 (P41212 whole entry): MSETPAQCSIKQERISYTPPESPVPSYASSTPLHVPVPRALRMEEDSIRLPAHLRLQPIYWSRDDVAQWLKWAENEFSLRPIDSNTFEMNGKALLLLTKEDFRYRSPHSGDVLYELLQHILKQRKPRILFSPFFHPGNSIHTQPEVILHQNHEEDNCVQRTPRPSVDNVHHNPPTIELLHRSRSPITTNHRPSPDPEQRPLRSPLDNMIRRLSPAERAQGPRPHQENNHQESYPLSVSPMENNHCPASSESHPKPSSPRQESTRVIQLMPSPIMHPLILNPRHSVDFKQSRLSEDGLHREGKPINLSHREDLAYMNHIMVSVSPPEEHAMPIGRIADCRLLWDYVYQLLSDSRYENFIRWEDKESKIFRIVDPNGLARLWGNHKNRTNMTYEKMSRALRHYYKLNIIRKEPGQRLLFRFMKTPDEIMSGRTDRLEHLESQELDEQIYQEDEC

GCCCCA: the binding signal with FLI1 is 1.06 fold enrichment (6-mer frequency, TF over GST control); in the test with ELK1, 1.04 fold enrichment (6-mer frequency, TF over GST control); with ERG, 1.1 fold enrichment (6-mer frequency, TF over GST control); with ELF1 it was 1.05 fold enrichment (6-mer frequency, TF over GST control); with SPIB it was 1 fold enrichment (6-mer frequency, TF over GST control); with ELK3, 1.1 fold enrichment (6-mer frequency, TF over GST control). In addition, the binding signal was 1.07 fold enrichment (6-mer frequency, TF over GST control) with FEV; 1.02 fold enrichment (6-mer frequency, TF over GST control) with ETV5; 1.05 fold enrichment (6-mer frequency, TF over GST control) with SPIC; 1.07 fold enrichment (6-mer frequency, TF over GST control) with ELF4; 1.03 fold enrichment (6-mer frequency, TF over GST control) with ETV1; 1.12 fold enrichment (6-mer frequency, TF over GST control) with ETV3L. Further, the binding signal with ETV3 was 1.06 fold enrichment (6-mer frequency, TF over GST control); with ETV6 it was 1.03 fold enrichment (6-mer frequency, TF over GST control).
For the sequence CCGATG, the binding signal with FLI1 was 1.07 fold enrichment (6-mer frequency, TF over GST control); with ELK1 it was 1.1 fold enrichment (6-mer frequency, TF over GST control); with GABPA, 1.18 fold enrichment (6-mer frequency, TF over GST control); in the test with ERG, 1.06 fold enrichment (6-mer frequency, TF over GST control); in the test with EHF, 1.03 fold enrichment (6-mer frequency, TF over GST control); in the test with SPI1, 1.08 fold enrichment (6-mer frequency, TF over GST control). Further, the binding signal is 1.2 fold enrichment (6-mer frequency, TF over GST control) with SPIB; 1.08 fold enrichment (6-mer frequency, TF over GST control) with FEV; 1.11 fold enrichment (6-mer frequency, TF over GST control) with ETV5; 1.2 fold enrichment (6-mer frequency, TF over GST control) with SPIC; 1.14 fold enrichment (6-mer frequency, TF over GST control) with ELF4; 1.1 fold enrichment (6-mer frequency, TF over GST control) in the test with ETV1. Besides, the binding signal is 1.1 fold enrichment (6-mer frequency, TF over GST control) in the test with ERF; 1.1 fold enrichment (6-mer frequency, TF over GST control) with ETV3L; 1.12 fold enrichment (6-mer frequency, TF over GST control) with ETV3.
